Data taken from PubChem BioAssay (NCI).
Values joined by “and” are separate entries in the source; they are usually repeats but may differ in a detail not shown here. Identical values can stand only once. Compounds without any hit were thinned out: in the full panel of roughly 83,000, 20% have a hit.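 Assay: single dose, 48 h. Readout: percent growth (0 = no net growth; negative = cell death). Active: <10.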 Active and inactive are the calls of the source.

What was measured:
Experiment in all cases: NCI-60 one-dose screen, 48 h (100 = growth as untreated, 0 = no growth, -100 = all killed)
Details in all cases: 10 µM unless noted
SR leukemia = test system: SR leukemia
RPMI-8226 leukemia = test system: RPMI-8226 leukemia
OVCAR-8 ovarian = test system: OVCAR-8 ovarian
OVCAR-5 ovarian = test system: OVCAR-5 ovarian
OVCAR-4 ovarian = test system: OVCAR-4 ovarian
SK-OV-3 ovarian = test system: SK-OV-3 ovarian
IGROV1 ovarian = test system: IGROV1 ovarian
OVCAR-3 ovarian = test system: OVCAR-3 ovarian
HS 578T breast = test system: HS 578T breast
NCI/ADR-RES ovarian = test system: NCI/ADR-RES ovarian
T-47D breast = test system: T-47D breast
BT-549 breast = test system: BT-549 breast
MDA-MB-435 melanoma = test system: MDA-MB-435 melanoma
SW-620 colon = test system: SW-620 colon
MCF7 breast = test system: MCF7 breast
HCT-116 colon = test system: HCT-116 colon
HCC-2998 colon = test system: HCC-2998 colon
KM12 colon = test system: KM12 colon

Measured: growth

COC(=O)c1nc(-c2ccc(C)cc2)oc1S(=O)(=O)c1ccc(Cl)cc1
inactive: RPMI-8226 leukemia 81.2% | OVCAR-8 ovarian 94.2% | OVCAR-5 ovarian 96.3% | OVCAR-4 ovarian 100% | SK-OV-3 ovarian 97.4% | IGROV1 ovarian 89.3% | OVCAR-3 ovarian 107% | HS 578T breast 105% | NCI/ADR-RES ovarian 105% | T-47D breast 88.6% | BT-549 breast 83.4% | MDA-MB-435 melanoma 107% | SW-620 colon 80% | MCF7 breast 89.8% | HCT-116 colon 77.7% | HCC-2998 colon 112% | KM12 colon 116%
active: SR leukemia -15.7%

CC1(Cc2ccccc2)CC2=C(C(=O)O1)C(c1ccccc1)NC(=O)N2 (stereo unspecified)
inactive: SR leukemia 76.6% | RPMI-8226 leukemia 94% | OVCAR-8 ovarian 104% | OVCAR-5 ovarian 81.2% | OVCAR-4 ovarian 108% | SK-OV-3 ovarian 98.8% | IGROV1 ovarian 118% | OVCAR-3 ovarian 109% | HS 578T breast 109% | NCI/ADR-RES ovarian 106% | T-47D breast 97% | BT-549 breast 104% | MDA-MB-435 melanoma 99.4% | SW-620 colon 106% | MCF7 breast 105% | HCT-116 colon 86.9% | HCC-2998 colon 94.9% | KM12 colon 107%

CN(C)CC1(C)Cc2ccsc2C1O (stereo unspecified)
inactive: SR leukemia 102% and 83.2% | RPMI-8226 leukemia 106% and 98.8% | OVCAR-8 ovarian 110% and 105% | OVCAR-5 ovarian 101% and 105% | OVCAR-4 ovarian 113% and 100% | SK-OV-3 ovarian 109% and 104% | IGROV1 ovarian 123% and 110% | OVCAR-3 ovarian 127% and 105% | HS 578T breast 129% | NCI/ADR-RES ovarian 106% and 103% | T-47D breast 113% and 100% | BT-549 breast 113% and 102% | MDA-MB-435 melanoma 111% and 107% | SW-620 colon 105% and 112% | MCF7 breast 110% and 105% | HCT-116 colon 115% and 104% | HCC-2998 colon 107% and 103% | KM12 colon 116% and 106%

O=C(Nc1ccc(Cl)c(Cl)c1)Nc1ccc(Cl)c(Cl)c1
-96.3% (active) and 14% (inactive): KM12 colon
-36.5% (active) and 10.6% (inactive): RPMI-8226 leukemia
-85.3% (active) and 41.8% (inactive): OVCAR-5 ovarian
-45% (active) and 48.8% (inactive): HS 578T breast
-78.7% (active) and 23.2% (inactive): OVCAR-8 ovarian
-60.5% (active) and 19.3% (inactive): SW-620 colon
-51.5% (active) and 12.6% (inactive): T-47D breast
-83.3% (active) and 37.7% (inactive): BT-549 breast
-75.9% (active) and 13.6% (inactive): MCF7 breast
active: OVCAR-4 ovarian -86.4% | IGROV1 ovarian -86.4% and 4.75% | OVCAR-3 ovarian -95.3% and 6.41% | HCT-116 colon -89.9% and 4.25%
-54.9% (active) and 14.6% (inactive): NCI/ADR-RES ovarian
-16.6% (active) and 28.9% (inactive): SR leukemia
-95.9% (active) and 22.8% (inactive): HCC-2998 colon
-80.9% (active) and 13.6% (inactive): MDA-MB-435 melanoma
-87% (active) and 29.5% (inactive): SK-OV-3 ovarian

COc1cc(/C=C(/c2ccccc2)[N+](=O)[O-])c(OC)c2c1OCO2
active: SR leukemia -18.9% | RPMI-8226 leukemia -19.7% | OVCAR-8 ovarian -1.64% | OVCAR-5 ovarian -36.7% | OVCAR-4 ovarian -25.9% | IGROV1 ovarian -41.8% | OVCAR-3 ovarian -97.4% | T-47D breast -55.9% | BT-549 breast -84.4% | MDA-MB-435 melanoma -23% | SW-620 colon -40.5% | MCF7 breast -36.4% | HCT-116 colon -86.4% | HCC-2998 colon -91% | KM12 colon -50.8%
inactive: SK-OV-3 ovarian 63% | HS 578T breast 31% | NCI/ADR-RES ovarian 10.7%

CCCCCCCCn1ccc2cc(NC(=O)CN3CCN(c4nc(C)cc(N5CCCCC5)n4)CC3)ccc21
inactive: SR leukemia 53.3% | RPMI-8226 leukemia 59.9% | OVCAR-8 ovarian 90.2% | OVCAR-5 ovarian 103% | OVCAR-4 ovarian 82.7% | SK-OV-3 ovarian 98.8% | IGROV1 ovarian 73.9% | OVCAR-3 ovarian 94.4% | HS 578T breast 91.5% | NCI/ADR-RES ovarian 85.8% | T-47D breast 79.6% | BT-549 breast 83.4% | MDA-MB-435 melanoma 92.4% | SW-620 colon 87.6% | MCF7 breast 70.8% | HCT-116 colon 76% | HCC-2998 colon 117% | KM12 colon 86.4%

C#CCOc1cccc(Nc2ncc3ncn(C4CCN(C(=O)CCl)C4)c3n2)c1 (stereo unspecified)
active: SR leukemia -1.16% [6.25 µM] | IGROV1 ovarian 1% [6.25 µM] | OVCAR-3 ovarian -6.2% [6.25 µM] | T-47D breast -10.5% [6.25 µM] | SW-620 colon -41.4% [6.25 µM] | MCF7 breast 8.03% [6.25 µM] | HCT-116 colon 0.194% [6.25 µM]
inactive: RPMI-8226 leukemia 44.1% [6.25 µM] | OVCAR-8 ovarian 51.7% [6.25 µM] | OVCAR-5 ovarian 53.3% [6.25 µM] | OVCAR-4 ovarian 36.3% [6.25 µM] | SK-OV-3 ovarian 73.4% [6.25 µM] | HS 578T breast 82.2% [6.25 µM] | NCI/ADR-RES ovarian 78% [6.25 µM] | BT-549 breast 29.3% [6.25 µM] | MDA-MB-435 melanoma 35.2% [6.25 µM] | HCC-2998 colon 74.9% [6.25 µM] | KM12 colon 87.5% [6.25 µM]

O=C(CCCCCCCCC(=O)N/N=C\c1ccccc1O)N/N=C\c1ccccc1O
inactive: SR leukemia 13.5% | RPMI-8226 leukemia 32.8% | OVCAR-8 ovarian 25.5% | OVCAR-5 ovarian 67.5% | OVCAR-4 ovarian 15.9% | SK-OV-3 ovarian 36.9% | IGROV1 ovarian 29.6% | OVCAR-3 ovarian 39.8% | HS 578T breast 46.8% | NCI/ADR-RES ovarian 14.1% | T-47D breast 18.1% | BT-549 breast 26.9% | MDA-MB-435 melanoma 33.8% | SW-620 colon 30.2% | MCF7 breast 16.9% | HCT-116 colon 13% | HCC-2998 colon 44.8% | KM12 colon 26.5%

Cn1c(=O)c2c(nc(Nc3cc(=O)[nH]c(=O)[nH]3)n2Cc2ccccc2)n(C)c1=O
inactive: SR leukemia 90.7% | RPMI-8226 leukemia 87.9% | OVCAR-5 ovarian 96.9% | OVCAR-4 ovarian 52.4% | SK-OV-3 ovarian 24.6% | IGROV1 ovarian 89.4% | NCI/ADR-RES ovarian 99.7% | T-47D breast 18.9% | BT-549 breast 98.2% | SW-620 colon 19.3% | MCF7 breast 95.5% | HCT-116 colon 94.2% | HCC-2998 colon 107%
active: OVCAR-8 ovarian 7.39% | OVCAR-3 ovarian 0.369% | HS 578T breast -16.6% | MDA-MB-435 melanoma -73% | KM12 colon 5.18%

O=c1c2c([nH]c3ccccc13)CCCC2
103% (inactive) and -56.9% (active): MDA-MB-435 melanoma
118% (inactive) and -8.45% (active): OVCAR-3 ovarian
inactive: SR leukemia 87.9% and 10.9% | RPMI-8226 leukemia 87.2% and 38.6% | OVCAR-8 ovarian 99.8% and 40.5% | OVCAR-5 ovarian 91.3% and 78.2% | OVCAR-4 ovarian 100% and 68.5% | SK-OV-3 ovarian 104% and 44.2% | IGROV1 ovarian 111% and 44.1% | HS 578T breast 98.2% and 72.4% | NCI/ADR-RES ovarian 104% and 22.2% | T-47D breast 105% and 55.5% | BT-549 breast 106% and 59% | SW-620 colon 92.6% and 16.1% | MCF7 breast 88.7% and 17.7% | HCT-116 colon 95.6% and 23.5% | HCC-2998 colon 55.5% | KM12 colon 99.2% and 19.7%

Brc1ccc(/C=C(/C2=NCCN2)n2ccc3ccccc32)cc1
inactive: SR leukemia 30.4% | RPMI-8226 leukemia 86.1% | OVCAR-8 ovarian 72.3% | OVCAR-5 ovarian 72.9% | OVCAR-4 ovarian 67.7% | SK-OV-3 ovarian 82% | IGROV1 ovarian 60.7% | OVCAR-3 ovarian 77.6% | HS 578T breast 78.2% | NCI/ADR-RES ovarian 65.9% | T-47D breast 53.1% | BT-549 breast 80.3% | MDA-MB-435 melanoma 58.2% | SW-620 colon 71.8% | MCF7 breast 30.2% | HCT-116 colon 52.9% | HCC-2998 colon 48.5% | KM12 colon 80.4%

CONC1=Nc2cc(NC(N)=NCc3ccccc3)c(N(C)C3CCCCC3)cc2OC1
active: SR leukemia -12.1%
inactive: RPMI-8226 leukemia 38.5% | OVCAR-8 ovarian 83.9% | OVCAR-5 ovarian 65.5% | OVCAR-4 ovarian 73.8% | SK-OV-3 ovarian 83.5% | IGROV1 ovarian 59.6% | OVCAR-3 ovarian 77.4% | HS 578T breast 71.4% | NCI/ADR-RES ovarian 99.8% | T-47D breast 63.7% | BT-549 breast 92% | MDA-MB-435 melanoma 73% | SW-620 colon 75% | MCF7 breast 36.1% | HCT-116 colon 45.8% | HCC-2998 colon 22.1% | KM12 colon 61.5%
